Molecules are shown by their SMILES. “And” between values parts separate entries of the source, which are not always exact repeats. Equal entries are not always repeated. A number with no mark means an inactive call. Records with an inconclusive call do not appear. The source made the active and inactive calls. Unless noted, calls follow the shape of the dose curve; as a rule, active = well fitted curve in the direction sought with a large enough effect in the repeat runs; inconclusive = weak or mixed curves; inactive = no such curve, though single readings can be large; an effect the other way counts as inactive or inconclusive.

The nature of assay [1]: qHTS assay to identify small molecule antagonists of the estrogen related receptor (ERR) signaling pathway from Tox21 library (AID 1224848). Also: nearly all actives have a fitted effect of over 50% in size. Also: potency is read from the fitted curve at half-maximal effect. The gist of the method:
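Luminescent reporter read-out (ONE-Glo) from NTP's ERR cell line after 18 h treatment at 37 C with DMSO-dissolved Tox21 compounds; cells pre-plated 6 h beforehand at 2,000 per well.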
On the technique in general: qHTS replaces the single test concentration by a dilution series.

Assay [2] in a line: qHTS assay to identify small molecule agonists of the estrogen related receptor (ERR) signaling pathway from Tox21 library (AID 1224849; calls by dose curve; also: % is scaled to controls: 0 for no effect and ±100 for the full control effect; nearly all actives have a fitted effect of over 15% in size). The settings on record: ERR reporter cell line, ONE-Glo luciferase, 18 h; at 92.4 µM (top of the series) unless noted. An outline of the steps: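 ERR cells, 6 h pre-incubation 37 C/5% CO2; cpd in DMSO pinned; 18 h 37 C; ONE-Glo added, 30 min RT; luminescence read. Agonist mode, qHTS.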

A short description of assay [3]: qHTS RealTime-Glo MT Cell Viability Assay in HepG2 cells - 24 hour (AID 1224867). Also: nearly all actives have a fitted effect of over 50% in size. Also: potency is read from the fitted curve at half-maximal effect. An outline of the steps: (§1)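 Cells + NanoLuc/prosubstrate dispensed (600 cells/well) → 5 h at 37 C/5% CO2 → compounds in DMSO transferred → 40 h incubation at 37 C, luminescence read at 0, 8, 16, 24, 32, 40 h.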
The nature of assay [4]: A CellTox Green Cytotoxicity Assay to monitor cytotoxicity in HEK293 cells - 0 hour (AID 1224869). Also: % is scaled to controls: 0 for no effect and ±100 for the full control effect; nearly all actives have a fitted effect of over 50% in size. The gist of the method: (§2)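 Nonlytic real-time cytotoxicity: HEK293 + CellTox Green reagent plated, 5 h preincubation, pintool compound addition (23 nL in DMSO), 37 C for 40 h, fluorescence measured at successive time points.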
Assay [5] in a line: qHTS RealTime-Glo MT Cell Viability Assay in HepG2 cells - 40 hour (AID 1224870). Also: nearly all actives have a fitted effect of over 50% in size. Also: potency is read from the fitted curve at half-maximal effect. The gist of the method: (§3)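 HepG2 cells (600/well) mixed with RealTime-Glo MT reagent, settled 5 h at 37 C/5% CO2 before compound addition. Nonlytic NanoLuc luminescence from viable-cell prosubstrate reduction read repeatedly during 40 h treatment at 37 C.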
Assay [6] in a line: A CellTox Green Cytotoxicity Assay to monitor cytotoxicity in HEK293 cells - 40 hour (AID 1224871). Also: nearly all actives have a fitted effect of over 45% in size. Also: potency is read from the fitted curve at half-maximal effect. The gist of the method: as §2
A short description of assay [7]: qHTS RealTime-Glo MT Cell Viability Assay in HEK293 cells - 16 hour (AID 1224872). Also: nearly all actives have a fitted effect of over 50% in size. Also: potency is read from the fitted curve at half-maximal effect. The gist of the method: (§4)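 Tox21 10K qHTS, HEK293, 600 cells/well, RealTime-Glo reagent co-dispensed with cells; 5 h preincubation, compound by pintool, 37 C, luminescence at 0–40 h.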
Assay [8] is described as follows: qHTS RealTime-Glo MT Cell Viability Assay in HepG2 cells - 8 hour (AID 1224873). Also: nearly all actives have a fitted effect of over 55% in size. Also: potency is read from the fitted curve at half-maximal effect. An outline of the steps:
as §3

A short description of assay [9]: A CellTox Green Cytotoxicity Assay to monitor cytotoxicity in HEK293 cells - 24 hour (AID 1224875). Also: nearly all actives have a fitted effect of over 45% in size. Also: potency is read from the fitted curve at half-maximal effect. As to activity change: % is scaled to controls: 0 for no effect and ±100 for the full control effect. The gist of the method:
as §2

The nature of assay [10]: A CellTox Green Cytotoxicity Assay to monitor cytotoxicity in HepG2 cells - 16 hour (AID 1224876). Also: nearly all actives have a fitted effect of over 45% in size. Also: potency is read from the fitted curve at half-maximal effect. An outline of the steps: (§5)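 Read-out is fluorescence of a cyanine dye excluded from live cells that stains DNA of dead HepG2 cells, with signal proportional to cytotoxicity. Plates were read at 0, 8, 16, 24, 32 and 40 h after compound addition.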
Assay [11] in a line: qHTS RealTime-Glo MT Cell Viability Assay in HepG2 cells - 32 hour (AID 1224877). Also: nearly all actives have a fitted effect of over 55% in size. Also: potency is read from the fitted curve at half-maximal effect. The gist of the method: as §1
Assay [12] in a line: A CellTox Green Cytotoxicity Assay to monitor cytotoxicity in HepG2 cells - 24 hour (AID 1224878). Also: nearly all actives have a fitted effect of over 45% in size. Also: potency is read from the fitted curve at half-maximal effect. As to Cytotoxicity: % is scaled to controls: 0 for no effect and ±100 for the full control effect. The gist of the method: as §5
Assay [13] is described as follows: A CellTox Green Cytotoxicity Assay to monitor cytotoxicity in HepG2 cells - 40 hour (AID 1224879). Also: nearly all actives have a fitted effect of over 40% in size. Also: potency is read from the fitted curve at half-maximal effect. An outline of the steps:
as §5

Assay [14] in a line: qHTS RealTime-Glo MT Cell Viability Assay in HEK293 cells - 0 hour (AID 1224880). An outline of the steps:
(§6)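 Cells were seeded together with NanoLuc luciferase and a prosubstrate that viable cells reduce to a luciferase substrate. After a 5 h incubation at 37 C/5% CO2, compounds were added and luminescence was measured repeatedly during 40 h of treatment.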

Assay [15] is described as follows: A CellTox Green Cytotoxicity Assay to monitor cytotoxicity in HepG2 cells - 0 hour (AID 1224882). Also: % is scaled to controls: 0 for no effect and ±100 for the full control effect; nearly all actives have a fitted effect of over 35% in size. An outline of the steps: as §5
The nature of assay [16]: qHTS RealTime-Glo MT Cell Viability Assay in HEK293 cells - 32 hour (AID 1224868). Also: nearly all actives have a fitted effect of over 50% in size. Also: potency is read from the fitted curve at half-maximal effect. The gist of the method: as §4
A short description of assay [17]: qHTS RealTime-Glo MT Cell Viability Assay in HEK293 cells - 40 hour (AID 1224874). The settings on record: RealTime-Glo luminescence; max response: hits give low values. An outline of the steps:
as §6

Assay [18] is described as follows: A CellTox Green Cytotoxicity Assay to monitor cytotoxicity in HEK293 cells - 32 hour (AID 1224881). Also: nearly all actives have a fitted effect of over 40% in size. Also: potency is read from the fitted curve at half-maximal effect. The gist of the method: as §2

Take `ClC(Cl)=C(c1ccc(Cl)cc1)c1ccc(Cl)cc1`: the Potency result in [1], in assay [3], in assay [4], in assay [5], in assay [8] and in assay [9] was “inactive” each time. The Potency entry in assay [10], in assay [11], in [12], in assay [13], in [14] and in assay [15] was “inactive” throughout. For the same molecule, the activity change, positive = activation in [2] was -26.1% and 7.66%. For the same molecule, the results for the Potency in assay [6] and in assay [7] were 43.6 µM (active) and 56.3 µM (active), respectively.

Turning to `C=CC(=O)OCCCCOC(=O)C=C`, the Potency result in [1], in assay [10], in assay [12], in assay [14] and in [15] was “inactive” in each case. The activity change, positive = activation in assay [2] was -26.6% (active). The Potency in assay [3] was 49 µM (active); in [16], 34.7 µM (active); in [6], 43.6 µM (active); in assay [11], 49 µM (active).

On to `CC1(C)CC/C(=C/c2ccc(Cl)cc2)C1(O)Cn1cncn1` (configuration not stated), for which the Potency result in [3], in assay [4], in [5], in assay [8], in assay [9] and in [11] was “inactive” in each case. Moreover, the Potency entry in assay [14] and in [15] was “inactive” each time.

Regarding `O=C(CCCN1CCC2(CC1)C(=O)NCN2c1ccccc1)c1ccc(F)cc1`, the Potency entry in assay [1], in [3], in assay [4], in [5], in [8] and in assay [9] was “inactive” each time. Further, the Potency result in assay [11], in assay [12], in assay [13], in [14] and in assay [18] was “inactive” throughout. Further, the Potency is 9.52 µM (active) in assay [16], 19 µM (active) in assay [6], 6.74 µM (active) in assay [7] and 13.4 µM (active) in assay [17].

On to `O=c1[nH]c2ccccc2n1CCCN1CCC(n2c(=O)[nH]c3cc(Cl)ccc32)CC1`, for which the Potency entry in assay [3], in assay [4], in assay [5], in [6], in assay [8] and in [9] was “inactive” throughout. In addition, the Potency result in [10], in assay [14], in [18] and in assay [15] was “inactive” each time. Besides, the Potency in assay [16] was 10.7 µM (active); in [7], 9.52 µM (active); in assay [17] it was 10.7 µM (active); in [12], 21.3 µM (active).

As to `COC(=O)N(C(=O)N1COC2(C(=O)OC)Cc3cc(Cl)ccc3C2=N1)c1ccc(OC(F)(F)F)cc1` (configuration not stated), the Potency in [1] is 11.9 µM (active). Further, in [2], the activity change, positive = activation is -49.3% [at 42.5 µM]. In addition, the Potency entry in assay [3], in assay [16], in [4], in [5], in assay [6] and in assay [8] was “inactive” in each case. Further, the Potency result in assay [9], in assay [10], in assay [11], in [12], in [13] and in [14] was “inactive” each time. Further, the Potency result in assay [18] and in assay [15] was “inactive” throughout.

On to `O=[N+]([O-])c1cc(C(F)(F)F)c(Cl)c([N+](=O)[O-])c1Cl`, for which the Potency is 27.3 µM (active) in assay [1]; 21.9 µM (active) in assay [3]; 5.49 µM (active) in [16]; 13.8 µM (active) in [5]; 6.16 µM (active) in assay [6]; 6.92 µM (active) in assay [7]. In addition, the Potency was 43.6 µM (active) in [8]; 4.9 µM (active) in assay [17]; 7.76 µM (active) in assay [9]; 49 µM (active) in assay [10]; 21.9 µM (active) in assay [11]; 24.5 µM (active) in [12]. For the same molecule, the figures for the Potency in assay [13] and in assay [18] were 19.5 µM (active) and 7.76 µM (active), respectively. Besides, the activity change, positive = activation in assay [2] is -73.4%. The Potency entry in assay [4], in assay [14] and in assay [15] was “inactive” in each case.

On to `S=C(SSC(=S)N1CCCCC1)N1CCCCC1`, for which the Potency was 0.473 µM (active) in [1]; 15.1 µM (active) in assay [16]; 0.213 µM (active) in assay [5]; 0.151 µM (active) in assay [6]; 16.9 µM (active) in assay [7]; 26.8 µM (active) in assay [8]. Further, the results for the Potency in [11], in assay [13] and in assay [18] were 0.213 µM (active), 0.169 µM (active) and 0.107 µM (active), respectively. In addition, the activity change, positive = activation in assay [2] was -70.7% [at 42.5 µM]. Besides, the Potency result in assay [4], in assay [9], in assay [14] and in [15] was “inactive” each time.

For the molecule `CC(C)(O)c1cnn2c(-c3ccc(F)c(-c4c(F)cccc4C#N)c3)cnc2n1`, the Potency in [1] was 27.3 µM (active); in assay [16], 5.49 µM (active); in [7], 5.49 µM (active). Besides, the activity change, positive = activation in assay [2] was -53.4%. The Potency result in assay [3], in [4], in assay [5], in [8], in assay [9] and in [10] was “inactive” each time. The Potency result in assay [11], in assay [12], in assay [13] and in [15] was “inactive” throughout.

In the case of `CCOP(=O)(NC(C)C)Oc1ccc(SC)c(C)c1` (configuration not stated), the Potency result in assay [3], in assay [4], in [5], in assay [8], in assay [9] and in assay [11] was “inactive” in each case. The Potency entry in [14], in assay [18] and in assay [15] was “inactive” throughout. Moreover, the Potency in assay [16] was 12.3 µM (active); in [17] it was 13.8 µM (active).

For `CC(C)N1C(=O)N(c2ccccc2)CSC1=NC(C)(C)C`, the Potency in assay [1] is 34.4 µM (active); in assay [16], 21.9 µM (active); in [7] it was 19.5 µM (active); in assay [17], 21.9 µM (active). Further, the activity change, positive = activation in assay [2] was -49.9%. The Potency result in assay [3], in assay [4], in [5], in [6], in assay [8] and in assay [9] was “inactive” each time. In addition, the Potency result in [10], in assay [11], in assay [12], in [13], in assay [14] and in assay [18] was “inactive” each time. The Potency entry in [15] was “inactive”.

On to `COP(=S)(OC)Oc1cc(Cl)c(Br)cc1Cl`, for which the Potency entry in assay [3], in [16], in assay [5], in assay [6], in assay [7] and in [8] was “inactive” in each case. The Potency entry in [9], in assay [10], in assay [11], in [12], in assay [13] and in [14] was “inactive” in each case. In addition, the Potency result in assay [18] and in assay [15] was “inactive” each time.

For the origin of these results see PubChem BioAssay (Tox21).
